This is an account of results in paper PMC8384837, “Expanding the binding specificity for RNA recognition by a PUF domain”.

Where a chain is given by its changes, count along the chain named.

Assay in all cases: yeast three-hybrid, YBZ-1, SC-Leu-His + 0.5 mM 3-AT, 4 days
Holding throughout (settings): tags: N-Gal4 AD-HA kept; label: inside an RPR1-promoter hybrid RNA with tandem MS2 sites; ssRNA

One assay has as its target PUM1 PUF domain R8-KFL (Homo sapiens, UniProt Q14671 828-1176, N1122K;Y1123F;Q1126L). Put shortly: (§1)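 Matching RNA elements and Pumilio-1 PUF domain libraries, randomized at the three base-contacting residues of every repeat, were co-expressed from a centromeric plasmid in strain YBZ-1 (LexA–MS2 coat fusion, HIS3 reporter). The repeat regions were PCR-amplified and Illumina-sequenced from cells grown four days on SC-Leu (input) or SC-Leu-His + 0.5 mM 3-AT (selection). The interaction score is the log change in variant frequency from input to selection. It is computed in log2, with a pseudocount of 1 for absent variants.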

The target in the next assay is PUM1 PUF domain R8-PWC (Homo sapiens, UniProt Q14671 828-1176, N1122P;Y1123W;Q1126C). Put shortly: as §1
A further assay deals with PUM1 PUF domain R8-NFR (Homo sapiens, UniProt Q14671 828-1176, Y1123F;Q1126R). Summed up:
as §1

Another assay has as its target T1, PUM1 PUF domain R6-SRD (Homo sapiens, UniProt Q14671 828-1176, N1043S;Y1044R;Q1047D).
T1 sequence: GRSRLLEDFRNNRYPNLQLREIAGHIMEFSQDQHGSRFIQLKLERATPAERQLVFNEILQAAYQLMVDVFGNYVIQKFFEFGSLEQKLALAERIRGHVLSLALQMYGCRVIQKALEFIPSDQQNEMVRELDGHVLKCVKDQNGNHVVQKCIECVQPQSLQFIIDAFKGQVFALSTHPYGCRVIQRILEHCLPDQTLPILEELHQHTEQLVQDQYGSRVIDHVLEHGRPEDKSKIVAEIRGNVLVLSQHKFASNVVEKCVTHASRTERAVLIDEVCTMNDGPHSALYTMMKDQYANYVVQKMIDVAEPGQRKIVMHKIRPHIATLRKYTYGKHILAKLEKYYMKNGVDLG
Put shortly:
as §1

For a further assay, the target named is PUM1 PUF domain R4-DHA (Homo sapiens, UniProt Q14671 828-1176, N971D;Q975A). Put shortly:
as §1

The next assay has as its target PUM1 PUF domain R3-MRL (Homo sapiens, UniProt Q14671 828-1176, C935M;Q939L). Summed up: as §1
A further assay concerns the target PUM1 PUF domain R3-MRT (Homo sapiens, UniProt Q14671 828-1176, C935M;Q939T). Summed up:
as §1

The next assay deals with PUM1 PUF domain R5-GRS (Homo sapiens, UniProt Q14671 828-1176, C1007G;Q1011S). Put shortly:
as §1

In the next assay the target is PUM1 PUF domain R3-THE (Homo sapiens, UniProt Q14671 828-1176, C935T;R936H;Q939E). Summed up: as §1
A further assay concerns the target T2, PUM1 PUF domain R6-GWI (Homo sapiens, UniProt Q14671 828-1176, N1043G;Y1044W;Q1047I).
T2 sequence: T1 sequence with S216G, R217W, D220I
Put shortly:
as §1

The next assay concerns the target PUM1 PUF domain R4-CRA (Homo sapiens, UniProt Q14671 828-1176, N971C;H972R;Q975A). Summed up:
as §1

For the next assay, the target named is T3, PUM1 PUF domain R6-FHR (Homo sapiens, UniProt Q14671 828-1176, N1043F;Y1044H;Q1047R).
T3 sequence: T1 sequence with S216F, R217H, D220R
Put shortly: as §1

The next assay has as its target T4, PUM1 PUF domain R6-LYM (Homo sapiens, UniProt Q14671 828-1176, N1043L;Q1047M).
T4 sequence: T1 sequence with S216L, R217Y, D220M
Put shortly: as §1

A further assay concerns the target T5, PUM1 PUF domain R6-AFF (Homo sapiens, UniProt Q14671 828-1176, N1043A;Y1044F;Q1047F).
T5 sequence: T1 sequence with S216A, R217F, D220F
Summed up:
as §1

A further assay has as its target PUM1 PUF domain R5-CNH (Homo sapiens, UniProt Q14671 828-1176, R1008N;Q1011H). Put shortly: as §1
For the next assay, the target named is PUM1 PUF domain R5-RAT (Homo sapiens, UniProt Q14671 828-1176, C1007R;R1008A;Q1011T). Put shortly: as §1
The target in another assay is PUM1 PUF domain R5-RQK (Homo sapiens, UniProt Q14671 828-1176, C1007R;R1008Q;Q1011K). Put shortly: as §1
For a further assay, the target named is PUM1 PUF domain R7-RNR (Homo sapiens, UniProt Q14671 828-1176, S1079R;E1083R). Summed up:
as §1

Another assay concerns the target T6, PUM1 PUF domain R6-SRQ (Homo sapiens, UniProt Q14671 828-1176, N1043S;Y1044R).
T6 sequence: T1 sequence with D220Q
Summed up: as §1

In the next assay the target is PUM1 PUF domain R4-LHH (Homo sapiens, UniProt Q14671 828-1176, N971L;Q975H). Summed up: as §1

Chain of PUM1 PUF domain R5-GRS (Q14671 828-1176 C1007G/Q1011S): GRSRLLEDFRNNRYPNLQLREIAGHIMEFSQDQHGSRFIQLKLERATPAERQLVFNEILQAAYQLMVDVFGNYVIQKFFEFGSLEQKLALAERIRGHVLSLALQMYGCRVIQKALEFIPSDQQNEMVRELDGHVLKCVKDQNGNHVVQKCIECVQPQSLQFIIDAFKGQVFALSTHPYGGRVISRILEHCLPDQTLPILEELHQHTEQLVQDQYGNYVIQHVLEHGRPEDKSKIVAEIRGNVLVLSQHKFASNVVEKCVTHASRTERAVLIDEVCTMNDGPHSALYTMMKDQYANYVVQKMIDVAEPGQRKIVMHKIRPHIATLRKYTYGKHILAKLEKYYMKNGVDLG

As to “GGCUAGAACUAGUGGAUCCCCCGGCGCCCGGCGGCUCGAGCCCGGGUAAGCGUAAAUAGUCUGCAUGCCGCCGGGCGCCAUGCCUGCAGGUCGACUCUAGAAAACAUG”, the binding signal with PUM1 PUF domain R8-KFL is 4.76 log2 enrichment (interaction score); in the assay with PUM1 PUF domain R8-PWC, 2.98 log2 enrichment (interaction score); with PUM1 PUF domain R8-NFR it was 3.71 log2 enrichment (interaction score).

For “GGCUAGAACUAGUGGAUCCCCCGGCGCCCGGCGGCUCGAGCCCGGGUAAGUGGAAAUAGUCUGCAUGCCGCCGGGCGCCAUGCCUGCAGGUCGACUCUAGAAAACAUG”, in the assay with PUM1 PUF domain R6-SRD, the binding signal is 4.81 log2 enrichment (interaction score).

For “GGCUAGAACUAGUGGAUCCCCCGGCGCCCGGCGGCUCGAGCCCGGGUAAGUGUACAUAGUCUGCAUGCCGCCGGGCGCCAUGCCUGCAGGUCGACUCUAGAAAACAUG”, the binding signal with PUM1 PUF domain R4-DHA is 5.96 log2 enrichment (interaction score).

Regarding “GGCUAGAACUAGUGGAUCCCCCGGCGCCCGGCGGCUCGAGCCCGGGUAAGUGUAAUUAGUCUGCAUGCCGCCGGGCGCCAUGCCUGCAGGUCGACUCUAGAAAACAUG”, the binding signal was 1.67 log2 enrichment (interaction score) with PUM1 PUF domain R3-MRL and 3.61 log2 enrichment (interaction score) in the assay with PUM1 PUF domain R3-MRT.

Turning to “GGCUAGAACUAGUGGAUCCCCCGGCGCCCGGCGGCUCGAGCCCGGGUAAGUGUGAAUAGUCUGCAUGCCGCCGGGCGCCAUGCCUGCAGGUCGACUCUAGAAAACAUG”, the binding signal with PUM1 PUF domain R5-GRS is 2.01 log2 enrichment (interaction score).

Consider “GGCUAGAACUAGUGGAUCCCCCGGCGCCCGGCGGCUCGAGCCCGGGUAAGUGUAAAUAGUCUGCAUGCCGCCGGGCGCCAUGCCUGCAGGUCGACUCUAGAAAACAUG”, for which the binding signal in the assay with PUM1 PUF domain R3-THE was 2.11 log2 enrichment (interaction score); in the assay with PUM1 PUF domain R6-GWI, 2.34 log2 enrichment (interaction score); with PUM1 PUF domain R4-CRA it was 3.82 log2 enrichment (interaction score); in the assay with PUM1 PUF domain R6-FHR, 3.45 log2 enrichment (interaction score); with PUM1 PUF domain R6-LYM, 5.36 log2 enrichment (interaction score); with PUM1 PUF domain R6-AFF it was 5.23 log2 enrichment (interaction score). For the same sequence, the binding signal with PUM1 PUF domain R8-NFR is 3.8 log2 enrichment (interaction score); with PUM1 PUF domain R5-GRS, 3.71 log2 enrichment (interaction score).

With “GGCUAGAACUAGUGGAUCCCCCGGCGCCCGGCGGCUCGAGCCCGGGUAAGUGUAAGUAGUCUGCAUGCCGCCGGGCGCCAUGCCUGCAGGUCGACUCUAGAAAACAUG”, the binding signal with PUM1 PUF domain R3-MRL is 2.68 log2 enrichment (interaction score).

In the case of “GGCUAGAACUAGUGGAUCCCCCGGCGCCCGGCGGCUCGAGCCCGGGUAAGUGUUAAUAGUCUGCAUGCCGCCGGGCGCCAUGCCUGCAGGUCGACUCUAGAAAACAUG”, the binding signal in the assay with PUM1 PUF domain R5-CNH is 2.78 log2 enrichment (interaction score); with PUM1 PUF domain R5-RAT, 1.36 log2 enrichment (interaction score); with PUM1 PUF domain R5-RQK, 4.75 log2 enrichment (interaction score); with PUM1 PUF domain R5-GRS, 4.35 log2 enrichment (interaction score).

Take “GGCUAGAACUAGUGGAUCCCCCGGCGCCCGGCGGCUCGAGCCCGGGUAAGUCUAAAUAGUCUGCAUGCCGCCGGGCGCCAUGCCUGCAGGUCGACUCUAGAAAACAUG”: the binding signal with PUM1 PUF domain R7-RNR is 4.72 log2 enrichment (interaction score).

On to “GGCUAGAACUAGUGGAUCCCCCGGCGCCCGGCGGCUCGAGCCCGGGUAAGUUUAAAUAGUCUGCAUGCCGCCGGGCGCCAUGCCUGCAGGUCGACUCUAGAAAACAUG”, for which the binding signal with PUM1 PUF domain R7-RNR is 5.92 log2 enrichment (interaction score).

“GGCUAGAACUAGUGGAUCCCCCGGCGCCCGGCGGCUCGAGCCCGGGUAAGUGAAAAUAGUCUGCAUGCCGCCGGGCGCCAUGCCUGCAGGUCGACUCUAGAAAACAUG”: the binding signal with PUM1 PUF domain R6-SRQ was 3.17 log2 enrichment (interaction score).

For “GGCUAGAACUAGUGGAUCCCCCGGCGCCCGGCGGCUCGAGCCCGGGUAAGUGUAUAUAGUCUGCAUGCCGCCGGGCGCCAUGCCUGCAGGUCGACUCUAGAAAACAUG”, the binding signal in the assay with PUM1 PUF domain R4-LHH was 4.06 log2 enrichment (interaction score).

In the case of “GGCUAGAACUAGUGGAUCCCCCGGCGCCCGGCGGCUCGAGCCCGGGUAAGUGUCAAUAGUCUGCAUGCCGCCGGGCGCCAUGCCUGCAGGUCGACUCUAGAAAACAUG”, the binding signal in the assay with PUM1 PUF domain R5-RAT was 3.06 log2 enrichment (interaction score); with PUM1 PUF domain R5-RQK, 3.94 log2 enrichment (interaction score); in the assay with PUM1 PUF domain R5-GRS, 1.13 log2 enrichment (interaction score).
